Source: PubChem BioAssay (National Center for Advancing Translational Sciences (NCATS))
AmpC no deterg = inhibitors of E. coli AmpC beta-lactamase without detergent. P00811. AmpC nitrocefin hydrolysis, absorbance 480 nm, 0.0001% Triton. Potency, µM (doses to about 57.1 µM), usual class: inhibitors. hit rate 0.52% among 330,000. AID 485341; also: nearly all actives have a fitted effect of over 20% in size
Target sequence (P00811 whole entry, looked up): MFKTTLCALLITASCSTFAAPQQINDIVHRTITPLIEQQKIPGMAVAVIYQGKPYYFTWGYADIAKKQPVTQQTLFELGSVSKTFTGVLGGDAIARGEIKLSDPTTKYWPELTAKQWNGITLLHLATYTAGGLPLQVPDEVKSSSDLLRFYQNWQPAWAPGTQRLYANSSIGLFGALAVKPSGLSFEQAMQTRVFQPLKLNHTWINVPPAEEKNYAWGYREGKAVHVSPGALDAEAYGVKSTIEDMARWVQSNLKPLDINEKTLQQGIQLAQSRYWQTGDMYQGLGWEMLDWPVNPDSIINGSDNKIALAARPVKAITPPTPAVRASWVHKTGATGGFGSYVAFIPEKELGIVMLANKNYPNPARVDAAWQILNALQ
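20 mM phosphate pH 7.0 + 0.01% (detergent screen) or 0.0001% Triton X-100; 5.3 nM AmpC reagent; cpd preinc 15 min RT; nitrocefin (800 uM stock) to start; A480 q20 s × 4 min; Activity was normalised to no-enzyme and no-compound control wells.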
HCV inhibitor = HCV inhibition. Huh7.5.1 HCVcc-Cre infection, luciferase reporter, 44 h. Potency, µM (highest dose often 41.8 µM), actives largely listed as inhibitors. hit rate 3.4% among 340,000
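Infectious HCVcc-Cre (~0.5 moi) was added to cells just after compound, with cells seeded 4 h earlier at 1,000 per well. Luciferase activity after 44 h culture reported infection; substrate was incubated 15 min at room temperature before reading.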
FMDV inh = foot and mouth disease virus antiviral activity. FMDV antiviral cell-based qHTS. Potency, µM (series often up to 57.9 µM), most hits filed as inhibitors. hit rate 1.2% among 410,000. AID 1159524; calls by dose curve; tested in HEK293T cells; also: read-out not given here; nearly all actives have a fitted effect of over 45% in size
HCMV antiviral = inhibitors of human cytomegalovirus. hit rate 4.5% among 410,000. HFF cells, HCMV-luciferase reporter, 72 h; active compounds read low. AID 1259415. activity change, negative = inhibition, % at 57.5 µM; in the data active = activity change below about -60%; inconclusive = no clear call, values can overlap the other calls; inactive = above about -39%
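Compounds were evaluated in HFFs infected with an HCMV luciferase reporter virus (MOI 1 PFU/cell). Luciferase in lysates collected 72 h post infection served as the replication measure.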
AmpC inh detg = AmpC beta-lactamase inhibition with detergent present; AmpC hydrolysis of nitrocefin, absorbance 480 nm, 0.01% Triton; Potency, µM (top dose mostly 114 µM), actives largely listed as inhibitors; hit rate 0.041% among 370,000; AID 485294; also: nearly all actives have a fitted effect of over 25% in size
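AmpC (5.3 nM in the dispensed reagent) in 20 mM phosphate pH 7.0 with 0.01% (detergent screen) or 0.0001% Triton X-100 was preincubated with compounds for 15 min at room temperature. Nitrocefin was then added from an 800 uM solution, and hydrolysis was followed at 480 nm.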
A number is an active result. The list is not random: actives were taken first. Their share in the collection is about 7.3%. Unless noted, calls follow the shape of the dose curve; as a rule, active = well fitted curve in the direction sought with a large enough effect; inconclusive = small, poorly fitted or top-dose-only effect, or another doubt; inactive = no such curve, though single readings can be large; an effect the other way counts as inactive or inconclusive.

How did O=C(CCN1CCN(C(c2ccccc2)c2ccccc2)CC1)N/N=C/c1ccc(O)cc1O do in these assays?
AmpC no deterg: inactive; HCV inhibitor: 7.9µM; FMDV inh: inactive; HCMV antiviral: inactive; AmpC inh detg: inconclusive

Results for CCCCN(C)CCNC(=S)Nc1ccc2nc(N3CCN(CC)CC3)cc(C)c2c1 ?
AmpC no deterg: inactive; HCV inhibitor: inconclusive; FMDV inh: inactive; HCMV antiviral: inactive; AmpC inh detg: inactive

What do the screens show for `COc1ccc(-c2nc3ccccc3n2Cc2ccc(Cl)cc2)cc1`?
FMDV inh: inactive; HCMV antiviral: inactive; AmpC inh detg: inactive

Results for FC(F)(F)c1cc(CO[C@@H]2CCCN[C@@H]2c2ccccc2)cc(C(F)(F)F)c1 ?
AmpC no deterg: inactive; HCV inhibitor: 3.5µM; FMDV inh: inconclusive; HCMV antiviral: inactive; AmpC inh detg: inconclusive

Results for CCCCN1/C(=C/c2cccc[n+]2C)Sc2cc(NC(C)=O)ccc21 ?
AmpC no deterg: inactive; HCV inhibitor: inactive; FMDV inh: inactive; HCMV antiviral: inactive; AmpC inh detg: inactive

How did CCN(CC)c1cc(C)c2cc(NC(=O)c3ccccc3Cl)ccc2n1 do in these assays?
FMDV inh: inactive; HCMV antiviral: inconclusive; AmpC inh detg: inconclusive

Results for COc1ccc(NC(=O)CCOc2ccccc2F)cc1S(=O)(=O)N1CCCCC1 ?
AmpC no deterg: inactive; HCV inhibitor: 12.6µM; FMDV inh: inconclusive; HCMV antiviral: inactive

Results for CCC(C)Sc1cccc(-c2nc3ccc(Cl)cn3c2NCc2ccccc2)c1 (stereo unspecified) ?
AmpC no deterg: inactive; HCV inhibitor: inactive; FMDV inh: inactive; AmpC inh detg: inactive

Results for Cc1cnc(C(=O)Nc2cccc3cccnc23)cn1 ?
AmpC no deterg: inactive; HCV inhibitor: inconclusive; FMDV inh: inactive; HCMV antiviral: -89; AmpC inh detg: inconclusive

What do the screens show for `Fc1ccc(Nc2nc(N/N=C/c3ccco3)nc(N3CCCCC3)n2)cc1`?
AmpC no deterg: inactive; HCV inhibitor: 11µM; FMDV inh: inactive; HCMV antiviral: inconclusive; AmpC inh detg: inactive

Results for Cc1cc(NC(=O)c2ccc(C#N)cc2)n(-c2ccccn2)n1 ?
AmpC no deterg: inactive; HCV inhibitor: inconclusive; FMDV inh: inactive; HCMV antiviral: inactive; AmpC inh detg: inactive

How did O=Cc1ccc(-c2ccc([N+](=O)[O-])cc2Cl)o1 do in these assays?
AmpC no deterg: inactive; HCV inhibitor: inactive; FMDV inh: inactive; HCMV antiviral: -66; AmpC inh detg: inactive

Results for CC(=O)c1ccc(S(=O)(=O)N2CCN(CC(=O)NC(=O)NC3CCCCC3)CC2)cc1 ?
AmpC no deterg: inactive; HCV inhibitor: inconclusive; FMDV inh: inactive; HCMV antiviral: inactive; AmpC inh detg: inactive

What do the screens show for `COc1ccc(NC2c3ccccc3C(=O)N2c2ccccn2)cc1` (stereo unspecified)?
AmpC no deterg: inactive; HCV inhibitor: inactive; FMDV inh: inactive; HCMV antiviral: -79.7; AmpC inh detg: inactive

Results for O=C(O)c1ccccc1C(c1ccc(O)cc1)c1ccc(O)cc1 ?
AmpC no deterg: inactive; HCV inhibitor: inactive; FMDV inh: inactive; HCMV antiviral: inactive; AmpC inh detg: inactive

Results for CCCNC(=O)CSc1nc2nc(C)c(Cc3ccccc3Cl)c(C)n2n1 ?
FMDV inh: inactive; HCMV antiviral: inactive; AmpC inh detg: inactive

How did COc1ccc(/C=C2/CCCC(CN(C)C)C2=O)cc1 (stereo unspecified) do in these assays?
HCV inhibitor: inconclusive; FMDV inh: inactive; HCMV antiviral: inactive

What do the screens show for `COc1ccc(CN2C(=O)C(CC(=O)NCCCCc3ccccc3)CC(C(=O)N(C(C)C)C(C)C)=C2C)cc1` (stereo unspecified)?
FMDV inh: inactive; HCMV antiviral: inactive

How did CCn1c(=O)cc(OCC(=O)N2CCN(c3ccc(C)cc3)C(C)C2)c2ccccc21 (stereo unspecified) do in these assays?
FMDV inh: 35.5µM; HCMV antiviral: inactive; AmpC inh detg: inactive

What do the screens show for `Cc1cc2oc(C(=O)Nc3ccc(S(=O)(=O)Nc4ncccn4)cc3)cc(=O)c2cc1Cl`?
AmpC no deterg: inactive; HCV inhibitor: inactive; FMDV inh: inactive; HCMV antiviral: inactive; AmpC inh detg: inactive

Results for CC(=O)N1CCc2c(sc(NC(=O)c3ccc([N+](=O)[O-])o3)c2C(N)=O)C1 ?
FMDV inh: inactive; HCMV antiviral: -101
